Source: PubChem BioAssay (NCATS)
Records with an inconclusive call do not appear. Active and inactive are the calls of the source. Calls come from the whole dose curve; as a rule, active = well fitted curve in the direction sought with a large enough effect; inconclusive = small, poorly fitted or top-dose-only effect, or another doubt; inactive = no such curve, though single readings can be large; an effect the other way counts as inactive or inconclusive.

What was measured:
HACAT = assay: qHTS assay to identify novel small-molecules to repurpose for Merkel cell carcinoma treatment (AID 1296009); conditions: MCC and control cell lines, CellTiter-Glo viability, 72 h; at 44.8 µM (top of the series) unless noted; note: nearly all actives have a fitted effect of over 60% in size
Method in brief: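 After compound transfer in DMSO, plates were kept 72 hr at 37 degree celsius. Luminescent ATP signal from CellTiter-Glo served as viability measure, normalized against DMSO and no-cell controls.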

C33A = assay: Primary qHTS to identify gynecologic anti-cancer compounds using libraries of approved drugs and bioactive compounds (AID 1345084); conditions: Gynecologic cancer cell panel viability, ATPlite luminescence, 48 h; series mostly up to 57.5 µM; note: % is set by controls: 0 for no effect and ±100 for the full control effect; nearly all actives have a fitted effect of over 55% in size
Method in brief: (§1)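 Cells, 1,000 per well, plated 16 h, then exposed 48 h at 37 C to compounds. Viability by ATPlite luminescence after 15 min at room temperature.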

CAOV3 = assay: as above; conditions: Gynecologic cancer cell panel viability, ATPlite luminescence, 48 h; series mostly up to 57.5 µM
Method in brief: as §1

CASKI = assay: as above; conditions: Gynecologic cancer cell panel viability, ATPlite luminescence, 48 h; series mostly up to 57.5 µM
Method in brief: as §1

Es-2 = assay: as above; conditions: Gynecologic cancer cell panel viability, ATPlite luminescence, 48 h; series mostly up to 57.5 µM
Method in brief: as §1

HeLa = assay: as above; conditions: Gynecologic cancer cell panel viability, ATPlite luminescence, 48 h; series mostly up to 57.5 µM
Method in brief: as §1

Hek293T = assay: as above; conditions: Gynecologic cancer cell panel viability, ATPlite luminescence, 48 h, control line for the selectivity index; series mostly up to 57.5 µM
Method in brief: as §1

JEG-3 = assay: as above; conditions: Gynecologic cancer cell panel viability, ATPlite luminescence, 48 h; series mostly up to 57.5 µM
Method in brief: as §1

C=C(COC(=O)C(C)C)C1Oc2cc(C(C)=O)ccc2C1OC(=O)C(C)C (stereo unspecified)
inactive: outcome (HACAT) | Potency (C33A) | Potency (CAOV3) | outcome (CASKI) | Potency (Es-2) | Potency (HeLa) | Potency (Hek293T) | Potency (JEG-3)

CC1(C)C(=O)CCC2(C)C1C(O)C=C1COC(=O)C12O (stereo unspecified)
inactive: outcome (HACAT) | Potency (C33A) | Potency (CAOV3) | outcome (CASKI) | Potency (Es-2) | Potency (HeLa) | Potency (Hek293T) | Potency (JEG-3)

CC(CC(C)O[C@@H]1O[C@H](CO)[C@@H](O)[C@H](O)[C@H]1O)OC(=O)/C=C/c1ccc(O)cc1 (stereo partly specified)
inactive: outcome (HACAT) inactive [at 17.4 µM] | Potency (C33A) | Potency (CAOV3) | outcome (CASKI) | Potency (Es-2) | Potency (HeLa) | Potency (Hek293T) | Potency (JEG-3)

CC(=O)O[C@H]1C[C@@H](O)C(C)(C)C2C[C@@H](OC(C)=O)[C@]3(C)C(CC[C@@]4(C)[C@H](c5ccoc5)OC(=O)[C@H]5O[C@]543)[C@]21C (stereo partly specified)
inactive: outcome (HACAT) inactive [at 17.4 µM] | Potency (C33A) | Potency (CAOV3) | outcome (CASKI) | Potency (Es-2) | Potency (HeLa) | Potency (Hek293T) | Potency (JEG-3)

COc1cc(C2Oc3c(OC)cc(CCCO)cc3C2CO)ccc1O (stereo unspecified)
inactive: outcome (HACAT) | Potency (C33A) | Potency (CAOV3) | outcome (CASKI) | Potency (Es-2) | Potency (HeLa) | Potency (Hek293T) | Potency (JEG-3)

C/C=C/C=C/C=C/C(=O)N(C)C(C(=O)NC(C)C(=O)N1CCCC1C(N)=O)C(C)C (stereo unspecified)
inactive: outcome (HACAT) inactive [at 17.4 µM] | Potency (C33A) | Potency (CAOV3) | outcome (CASKI) | Potency (Es-2) | Potency (HeLa) | Potency (Hek293T) | Potency (JEG-3)

CC1(CO)CCCC2(C)C1C(OC(=O)c1ccccc1)CC1C(=O)OCC12O (stereo unspecified)
inactive: outcome (HACAT) | Potency (C33A) | Potency (CAOV3) | outcome (CASKI) | Potency (Es-2) | Potency (HeLa) | Potency (Hek293T) | Potency (JEG-3)

N#CC1C(=O)N=C(c2cc(Cl)ccc2O)C=C1c1cc(OCc2ccccc2)cc(OCc2ccccc2)c1 (stereo unspecified)
inactive: outcome (HACAT) | Potency (C33A) | Potency (CAOV3) | outcome (CASKI) | Potency (Es-2) | Potency (HeLa) | Potency (Hek293T) | Potency (JEG-3)

C/C=C(/C)C(=O)O[C@@H]1C[C@@H](OC(=O)/C(C)=C\C)[C@@]2(C)C3C(=O)C=C(C)C2C3C1(C)C
inactive: outcome (HACAT) inactive [at 17.4 µM] | Potency (C33A) | Potency (CAOV3) | outcome (CASKI) | Potency (Es-2) | Potency (HeLa) | Potency (Hek293T) | Potency (JEG-3)

Cc1noc2c1-c1ccccc1C(c1ccc(Cl)cc1)=N[C@H]2CC(N)=O
inactive: outcome (HACAT) | Potency (C33A) | Potency (CAOV3) | outcome (CASKI) | Potency (Es-2) | Potency (HeLa) | Potency (Hek293T) | Potency (JEG-3)

C=C1CC23CC(=O)C4C(CO)(CO)CCCC4(C)C2CCC1C3 (stereo unspecified)
inactive: outcome (HACAT) | Potency (C33A) | Potency (CAOV3) | outcome (CASKI) | Potency (Es-2) | Potency (HeLa) | Potency (Hek293T) | Potency (JEG-3)

OC[C@@]1(O)CO[C@H](OC[C@H]2O[C@@H](OC(CCCCc3ccc(O)cc3)CCc3ccc(O)cc3)[C@H](O[C@H]3OC[C@](O)(CO)[C@H]3O)[C@@H](O)[C@@H]2O)[C@@H]1O (stereo partly specified)
inactive: outcome (HACAT) inactive [at 17.4 µM] | Potency (C33A) | Potency (CAOV3) | outcome (CASKI) | Potency (Es-2) | Potency (HeLa) | Potency (Hek293T) | Potency (JEG-3)

CC(C)CC(c1c(O)c(C=O)c(O)c(C=O)c1O)C1CCC(C)(O)C2CC(C(C)(C)O)CCC12C (stereo unspecified)
inactive: outcome (HACAT) inactive [at 17.4 µM] | Potency (C33A) | Potency (CAOV3) | outcome (CASKI) | Potency (Es-2) | Potency (HeLa) | Potency (Hek293T) | Potency (JEG-3)

COc1cc2c(cc1O)C(c1ccc(O)cc1)C(C)C(C)C2 (stereo unspecified)
inactive: outcome (HACAT) | Potency (C33A) | Potency (CAOV3) | outcome (CASKI) | Potency (Es-2) | Potency (HeLa) | Potency (Hek293T) | Potency (JEG-3)

O=C(OCC1=CC(Cl)C(O)C(OC(=O)c2ccccc2)C1O)c1ccccc1 (stereo unspecified)
inactive: outcome (HACAT) inactive [at 17.4 µM] | Potency (C33A) | Potency (CAOV3) | outcome (CASKI) | Potency (Es-2) | Potency (HeLa) | Potency (Hek293T) | Potency (JEG-3)

Cc1ccc(-c2c(-c3nn(C)c4ncnc(N5CCC(N6CCCCC6)C5)c34)cnn2C)cc1 (stereo unspecified)
inactive: outcome (HACAT) | Potency (C33A) | Potency (CAOV3) | outcome (CASKI) | Potency (Es-2) | Potency (HeLa) | Potency (Hek293T) | Potency (JEG-3)

C/C=C(/C)C(=O)O[C@H]1C[C@]2(C)O[C@@H]2[C@@H](OC(C)=O)[C@@]2(C)CC[C@@](O)(C(C)C)[C@H]12
inactive: outcome (HACAT) | Potency (C33A) | Potency (CAOV3) | outcome (CASKI) | Potency (Es-2) | Potency (HeLa) | Potency (Hek293T) | Potency (JEG-3)

O=C(OCC1OC(Oc2ccc(O)cc2COC(=O)C2(O)C(O)CCC(=O)C2OC(=O)C2C=CCC2)C(OC(=O)C2C=CCC2)C(O)C1O)C1C=CCC1 (stereo unspecified)
inactive: outcome (HACAT) inactive [at 17.4 µM] | Potency (C33A) | Potency (CAOV3) | outcome (CASKI) | Potency (Es-2) | Potency (HeLa) | Potency (Hek293T) | Potency (JEG-3)

CC(C)C[C@H](NC(=O)[C@@H]1O[C@H]1C(=O)O)C(=O)NCCCCN=C(N)N
inactive: outcome (HACAT) | Potency (C33A) | Potency (CAOV3) | outcome (CASKI) | Potency (Es-2) | Potency (HeLa) | Potency (Hek293T) | Potency (JEG-3)

CC(=O)C1CCC(=O)N1Cc1ccccc1 (stereo unspecified)
inactive: outcome (HACAT) | Potency (C33A) | Potency (CAOV3) | outcome (CASKI) | Potency (Es-2) | Potency (HeLa) | Potency (Hek293T) | Potency (JEG-3)

C=C1CC/C=C(/CO)C(=O)C[C@@H]2[C@@H]1C[C@@]2(C)COC(C)=O
inactive: outcome (HACAT) | Potency (C33A) | Potency (CAOV3) | outcome (CASKI) | Potency (Es-2) | Potency (HeLa) | Potency (Hek293T) | Potency (JEG-3)

COC(=O)[C@@H](NC(=O)[C@H](CC(C)C)NC(=O)N(Cc1ccccc1)C[C@@H](O)[C@H](Cc1ccccc1)NC(=O)OC(C)(C)C)C(C)C
inactive: outcome (HACAT) inactive [at 9.27 µM] | activity change, negative = cytotoxicity (C33A) 9.01% [at 11.6 µM] | activity change, negative = cytotoxicity (CAOV3) -0.568% [at 11.6 µM] | activity change, negative = cytotoxicity (CASKI) 1.08% [at 11.6 µM] | activity change, negative = cytotoxicity (Es-2) 0.55% [at 11.6 µM] | activity change, negative = cytotoxicity (HeLa) 4.24% [at 11.6 µM] | activity change, negative = cytotoxicity (Hek293T) -2.96% [at 11.6 µM] | activity change, negative = cytotoxicity (JEG-3) -2.99% [at 11.6 µM]

NC1(c2ccc(NC(=O)c3ccnc(-c4cc(C(=O)O)ccn4)c3)cc2)CC1
inactive: outcome (HACAT) | Potency (C33A) | Potency (CAOV3) | outcome (CASKI) | Potency (Es-2) | Potency (HeLa) | Potency (Hek293T) | Potency (JEG-3)

CCOc1nc2c(N)ncnc2n1CC
inactive: outcome (HACAT) | Potency (C33A) | Potency (CAOV3) | outcome (CASKI) | Potency (Es-2) | Potency (HeLa) | Potency (Hek293T) | Potency (JEG-3)

Cc1ccc(COC(=O)N2CC[C@@H](CNc3ncccn3)[C@@H](F)C2)cc1
inactive: outcome (HACAT) | Potency (C33A) | Potency (CAOV3) | outcome (CASKI) | Potency (Es-2) | Potency (HeLa) | Potency (Hek293T) | Potency (JEG-3)

CN1CCN(C2=Nc3ccccc3Nc3ccc(O)cc32)CC1
inactive: outcome (HACAT) | Potency (C33A) | Potency (CAOV3) | outcome (CASKI) | Potency (Es-2) | Potency (HeLa) | Potency (Hek293T) | Potency (JEG-3)

CC[C@@H](C)[C@H](N)C(=O)N1Cc2ccccc2C1
inactive: outcome (HACAT) | Potency (C33A) | Potency (CAOV3) | outcome (CASKI) | Potency (Es-2) | Potency (HeLa) | Potency (Hek293T) | Potency (JEG-3)
